Source: PubChem (National Center for Advancing Translational Sciences (NCATS))
Coupling enz – counter-screen for Giardia aldolase inhibitors: coupling enzyme system; activity change, negative = inhibition, % at 58.2 µM, hits read low; AID 2472; coupling enzyme system counterscreen, AmpLite Red fluorescence; hit rate 0.67% among 290,000; in the data active = activity change below about -30%
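Final compound at 57.5 uM, incubated 10 min at RT with coupling enzyme reagent (glyceraldehyde-3-phosphate), then 20 min with substrate and AmpLite Red detection. Fluorescence read at 525/598 nm; tests interference with the coupling assay, not aldolase inhibition.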
Tau FP inhib – inhibitors of human tau fibril formation. P10636. K18 P301L tau heparin fibrillization, Alexa594 FP, 6 h. Potency, µM (titrated, usually from 57.7 µM), inactives show top-dose activity, negative = inhibition, hits mostly inhibitors. hit rate 0.39% among 280,000. AID 1468; note: potency is the fitted concentration of half-maximal effect; nearly all actives have a fitted effect of over 55% in size
Target sequence (P10636 561-689 P618L limits assumed): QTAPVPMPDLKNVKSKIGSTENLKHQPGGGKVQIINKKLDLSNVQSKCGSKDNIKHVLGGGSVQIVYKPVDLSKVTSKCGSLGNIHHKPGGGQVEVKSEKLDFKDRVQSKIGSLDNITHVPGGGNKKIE
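K18 P301L tau (15 uM unlabeled/0.24 uM Alexa 594-labeled, final) + compound + heparin 20 uM final; 100 mM NaOAc pH 7; 6 hr 37 C; ThT 30 uM final added, 1 hr RT; FP ex 555/em 632 nm.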
USP1-UAF1 inh – blocks the human USP1/UAF1 deubiquitinase complex; O94782; recombinant USP1/UAF1, Ub-Rhodamine cleavage fluorescence; Potency, µM (top dose mostly 57.1 µM), for the others: at the top dose activity change, negative = inhibition, hits mostly inhibitors; hit rate 0.23% among 390,000; AID 743255; note: potency is the fitted concentration of half-maximal effect; nearly all actives have a fitted effect of over 60% in size
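Step one: compound is pinned into 1nM USP1/UAF1 in HEPES pH 7.8 buffer with TCEP. Step two: 15 min room-temperature incubation. Step three: Ub-Rho (150nM final) starts cleavage, tracked by fluorescence over six one-minute reads.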
Tau fibril ThT – blocks human tau fibril formation measured by thioflavin T | Potency, µM (top dose mostly 57.4 µM), inactives show at the highest dose activity, negative = inhibition, actives largely listed as inhibitors | hit rate 2.1% among 270,000 | P10636 | recombinant tau K18 P301L, heparin-induced fibrillization, ThT fluorescence | AID 1460; note: potency is the fitted concentration of half-maximal effect; nearly all actives have a fitted effect of over 55% in size
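In this qHTS, human K18 P301L tau is incubated with compound and heparin for 6 hr at 37 C, and Thioflavin T fluorescence then reports fibril load.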
Tau fluor cs – counter-screen for tau fibril formation inhibitors; tau K18 P301L Alexa594 fluorescence, heparin fibrillization; Potency, µM (highest dose often 57.7 µM), for the others: at the top dose activity change, negative = decrease; hit rate 0.93% among 280,000; note: potency is the fitted concentration of half-maximal effect; nearly all actives have a fitted effect of over 55% in size
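Human tau K18 P301L (15 uM unlabeled, 0.24 uM Alexa 594-labeled) in 100 mM sodium acetate pH 7 with 20 uM heparin, 6 hr at 37 C. ThT 30 uM added, 1 hr ambient; Alexa 594 FP and total fluorescence read at 555/632 nm.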
An asterisk follows results filed as active; ? = inconclusive; . = no result given; ! = not active in a repeat; [ ] = another dose, or the depositor's remark. Shown are actives, neighbours in structure and some others; about 2.3% of the full set was active somewhere. Unless noted, calls come from the whole dose curve; as a rule, active = well fitted curve in the direction sought with a large enough effect; inconclusive = small, poorly fitted or top-dose-only effect, or another doubt; inactive = no such curve, though single readings can be large; an effect the other way counts as inactive or inconclusive. % is set by controls: 0 for no effect and ±100 for the full control effect.

SMILES	Coupling enz	Tau FP inhib	USP1-UAF1 inh	Tau fibril ThT	Tau fluor cs
CC/C(C)=N/Nc1nc(-c2cc3cccc(OC)c3oc2=O)cs1	1.1	-4.8%	1.0%	17.8µM*	?
CC(=O)Nc1ccc(Nc2cc(C(C)C)nc3c(-c4ccccc4)c(C)nn23)cc1	-4.9	?	-7.0%	?	12.6µM*[quencher]
COc1c(S(=O)(=O)N2CCN(C(=O)c3ccco3)CC2)ccc(Cl)c1Cl	3.8	.	-13.8%	.	.
Cc1ccc(C2=NN=C(NC(=O)CSc3nnc4c5ccccc5n(C)c4n3)SC2)cc1	1.0	?	-8.6%	2.82µM*	-21.8%
COc1ccc(OC)c(NC(=S)N(CCc2c(C)[nH]c3ccccc23)Cc2cccs2)c1	-3.9	3.3%	-23.4%	-13.3%	7.08µM*[quencher]
CCOc1ccc(Cn2c(O)cc(=O)[nH]c2=O)cc1	6.6	?	-13.7%	15.8µM*	-21.7%
CCN(CC)c1ccc(NC(=O)Cn2c3ncccc3c(=O)n2-c2ccccc2)c(C)c1	.	6.3%	?	-2.6%	-23.3%
Cc1ccc(S(=O)(=O)N2[C@@H](c3ccc(Br)cc3)C(C(=O)O)=C[C@H]2C(C)(C)C)cc1	.	.	-15.9%	.	.
CC1(OC(=O)C2CCCC2)C(=O)C=C2C=C(c3ccsc3)N(c3ccc(CO)cc3)C=C2C1=O (configuration not stated)	-1.0	8.0%[11.6 µM]	.	6.8%[11.5 µM]	7.0%[11.6 µM]
Cc1ccccc1CN1CCC(CNc2ncnc3onc(-c4ccc(F)cc4)c23)CC1	.	-6.9%	-14.9%	9.0%	-1.1%
Oc1ccc2oc3c(c2c1C=NCc1ccncc1)CCCC3	-35.5*	?	-21.4%	15.8µM*	?
C/C(=N\NC(=O)c1ccccc1O)C1C(=O)c2ccccc2C1=O	2.2	11.5%	-22.1%	5.01µM*	?
CCc1ccc(CSc2nc(-c3ccc(OC)cc3)nc3c2Cc2c(CO)cnc(C)c2O3)cc1	.	5.7%	-5.9%	-1.5%	-2.7%
Cc1nc(-c2ccccc2)sc1C(=O)NN	-0.5	?	-21.1%	-10.8%	-8.9%
CC1OC(CC(=O)O)CC2=C1C(=O)c1c(O)cccc1C2=O (configuration not stated)	.	.	11.2µM*	.	.
CCOC(=O)C1=C(C)NC(C)=C(C(=O)OCC)C1C(=O)OCC(=O)NCc1ccco1	.	.	-8.1%	.	.
O=C(Nc1ccc(F)cc1)C(=O)c1c(O)[nH]c2ccc([N+](=O)[O-])cc12	-22.9	2.0%	0.9%	15.8µM*	-27.3%
Cn1nc(-c2ccccn2)nc2c(=O)n(C)c(=O)nc1-2	-75.6*	?	0.0316µM*	5.62µM*	-19.5%
O=Nc1ccc(O)c2ncccc12	-34.7*!	?	-19.7%	?	-29.0%
O=c1c2ccccc2sn1-c1ccc(S(=O)(=O)N2CCCC2)cc1	-2.6	?	-16.5%	11.2µM*	-16.1%
O=C(Nc1ccc2c(c1)nc1n2CCN(Cc2ccccc2)C1)c1cccs1	0.6	-4.9%	-22.3%	?	-29.1%
Cc1cc(C)c(S(=O)(=O)/N=C2\C=C(Nc3ccc(C(=O)O)cc3)C(=O)c3ccccc32)c(C)c1	-41.7*	.	14.1µM*	.	.
CCOc1ccc(NC(=O)N2CC=C(c3c[nH]c4ccccc34)CC2)cc1	.	-7.9%	-13.2%	4.47µM*	15.8µM*[quencher]
COC(=O)c1c(-c2cccs2)csc1NC(=O)c1ccc(OC)c(OC)c1	.	?	?	?	-20.0%
COc1cccc(/C=C2\SC(=S)N(C(C(=O)O)c3ccccc3)C2=O)c1OC (configuration not stated)	24.6	-5.9%	-8.5%	?	-16.6%
SMILES	Coupling enz	Tau FP inhib	USP1-UAF1 inh	Tau fibril ThT	Tau fluor cs
CCOc1ccc(C2=C(C(C)=O)Sc3nnc(C)n3N2C(C)=O)cc1	.	?	?	?	-17.3%
COc1ccc(C(=O)Nc2cc(C(C)=O)c(C)oc2=O)cc1	2.1	?	-26.9%	?	-16.0%
Cc1cccc(NC2=C/C(=N/S(=O)(=O)c3cccs3)c3ccccc3C2=O)c1	3.5	4.5%	?	15.3%	-3.5%
COc1ccc(Nc2ccc3cc(S(=O)(=O)N4CCCC4)ccc3n2)cc1OC	.	10.6%	-16.4%	?	11.2µM*[quencher]
COc1ccc(NS(=O)(=O)c2cccc(C(=O)N/N=C/c3cn(-c4ccccc4)nc3-c3ccc(OC)cc3)c2)cc1	0.2	31.6µM*	-16.9%	?	?
CC(=O)/C(N=Nc1ccc2c(c1)OCO2)=C(\C)O	-0.9	5.2%	-16.0%	3.55µM*	-13.8%
CCOC(=O)c1c(/N=C/c2ccccc2O)sc2c1CCC2	-1.0	5.4%	-16.1%	-17.9%	-20.3%
